G9a block: qHTS Assay for Inhibitors of Histone Lysine Methyltransferase G9a | G9a H3K9 monomethylation, AlphaScreen, 2 h | Potency, µM (highest dose often 102 µM), usual class: inhibitors | hit rate 8.8% among 350,000 | AID 504332, 2011; note: nearly all actives have a fitted effect of over 75% in size
Target sequence (Q96KQ7 913-1193 limits assumed): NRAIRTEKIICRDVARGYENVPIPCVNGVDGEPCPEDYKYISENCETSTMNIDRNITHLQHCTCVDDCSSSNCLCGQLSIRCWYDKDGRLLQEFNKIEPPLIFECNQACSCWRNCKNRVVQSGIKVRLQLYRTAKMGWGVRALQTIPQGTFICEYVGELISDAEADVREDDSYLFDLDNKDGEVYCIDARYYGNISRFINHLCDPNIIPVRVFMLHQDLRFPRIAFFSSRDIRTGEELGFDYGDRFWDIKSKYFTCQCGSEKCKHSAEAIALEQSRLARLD
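Enzyme 20 nM + cpd, 15 min RT; add b-H3K9 pep 500 nM / SAM 20 uM; 2 h RT; anti-H3K9me1 Ab 0.5 ug/mL + SA donor / anti-rabbit acceptor beads 20 ug/mL each, 10 min; AlphaScreen read.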
BAZ2B block: qHTS Assay for Inhibitors of BAZ2B; hit rate 4.4% among 360,000; Bromodomain adjacent to zinc finger domain protein 2B (Homo sapiens), Q9UIF8; Potency, µM (titrated, usually from 114 µM), most hits filed as inhibitors; AlphaScreen BAZ2B-H3K14Ac peptide displacement; note: nearly all actives have a fitted effect of over 60% in size
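Multi-concentration screen (max 110 uM) measuring displacement of acetylated histone H3 peptide from BAZ2B by AlphaScreen, using 50 nM protein, 50 nM peptide and 10 ug/mL streptavidin donor plus Ni-chelate acceptor beads.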
HP1b binding inh: HTS for Inhibitors of HP1-beta Chromodomain Interactions with Methylated Histone Tails; Potency, µM (series often up to 114 µM), actives largely listed as inhibitors; hit rate 0.56% among 390,000; AID 540317, 2011; Chromobox protein homolog 1 (Homo sapiens), P83916; AlphaScreen HP1-beta / biotin-H3K9me3 peptide binding; note: nearly all actives have a fitted effect of over 70% in size
Target sequence (P83916 whole entry, looked up): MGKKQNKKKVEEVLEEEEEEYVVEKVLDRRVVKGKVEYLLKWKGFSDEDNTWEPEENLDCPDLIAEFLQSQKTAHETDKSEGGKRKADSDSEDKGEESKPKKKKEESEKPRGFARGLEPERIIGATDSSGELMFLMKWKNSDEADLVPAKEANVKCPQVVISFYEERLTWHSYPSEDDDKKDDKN
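AlphaScreen: HP1-beta (50 nM) preformed 30 min with biotin-H3(1-18)K9me3 peptide (50 nM) in PBS pH 7.4, 0.01% Tween-20. Compound added for 30 min at RT, then streptavidin donor/nickel chelate acceptor beads (10 ug/mL) for 30 min.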
PLK1 PBD block: qHTS for Inhibitors of PLK1-PDB (polo-like kinase 1 - polo-box domain): Primary Screen; hit rate 2.8% among 360,000; Serine/threonine-protein kinase PLK1 (Homo sapiens), P53350; Plk1 PBD binding of FITC phosphopeptide, fluorescence polarization; AID 720504, 2013; Potency, µM, hits mostly inhibitors; note: series mostly up to about 57 µM; nearly all actives have a fitted effect of over 65% in size
JMJD2A Tudor inh: qHTS Assay for Inhibitors of JMJD2A-Tudor Domain; Potency, µM (series often up to 114 µM), hits mostly inhibitors; hit rate 4.4% among 390,000; AlphaScreen JMJD2A-Tudor / H3K4me3 peptide binding; note: nearly all actives have a fitted effect of over 50% in size
Sfp inh: qHTS Assay for Inhibitors of Bacillus subtilis Sfp phosphopantetheinyl transferase (PPTase) | 4'-phosphopantetheinyl transferase ffp (Bacillus subtilis), Q9F4F7 | Biochemical Sfp PPTase activity, qHTS | Potency, µM, hits mostly inhibitors | hit rate 3.5% among 310,000 | AID 1490, 2009;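 note: the enzyme is Sfp with the accession as filed and its product quenches rhodamine fluorescence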
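Fluorescence-quenching assay: 15 nM Sfp-PPTase preincubated 15 min at room temperature with compound, then 5 uM rhodamine-CoA and 12.5 uM BHQ-2-labelled YbbR peptide added. Fluorescence (ex 525/em 598 nm) read at start and after 30 min; difference gives rate.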
Numbers stand for hits; . = inactive; ? = inconclusive; / = not tested or not shown; [ ] = another dose, or the depositor's remark. Rows were chosen to be rich in hits. Some 12% of all compounds tested hit in one or more screens of this group. Calls come from the whole dose curve; as a rule, active = well fitted curve in the direction sought with a large enough effect; inconclusive = small, poorly fitted or top-dose-only effect, or another doubt; inactive = no such curve, though single readings can be large; an effect the other way counts as inactive or inconclusive.

SMILES | G9a block | BAZ2B block | HP1b binding inh | PLK1 PBD block | JMJD2A Tudor inh | Sfp inh
CCc1ccc2c(O)c3c(cc2c1C(=O)OC)C(=O)c1c(O)ccc(O)c1C3=O | ? | / | / | / | / | .
CC1CN(CCC(=O)Nc2ccccc2F)CC(C)O1 (centres undefined) | . | . | . | . | . | .
COCCn1c(-c2ccc(OC)cc2)cnc1SCC(=O)Nc1cc(C)on1 | 79.4µM | . | . | . | . | .
COc1ccc(OC)c(Cc2nnc(CCC(=O)N3CCN(C4CCCC4)CC3)o2)c1 | / | . | . | . | . | .
O=C(Nc1ccc(Cl)cc1)N1CCN(c2ccc3nnc(-c4ccc(F)cc4)n3n2)CC1 | . | . | . | . | . | .
CCOC(=O)[C@]12CCCC=C1N(Cc1ccccc1)C(=O)[C@H](CC(=O)NCc1cccs1)C2 | / | / | / | . | / | /
CCOC(=O)C1=C(C)NC(=O)NC1c1ccc(-c2ccccc2F)o1 (centres undefined) | . | . | . | . | . | .
COc1cc(OC)c(C2C(C(=O)O)c3ccccc3C(=O)N2C)cc1OC (centres undefined) | ? | . | . | . | . | .
CCOc1ccc(CCNC(=O)C2CCN(c3nnc(-n4cccc4)s3)CC2)cc1 | . | . | . | . | . | .
O=C(CSc1nnnn1-c1ccccc1)NC(=O)Cc1ccccc1 | .[12.7 µM] | . | . | . | . | /
N#Cc1c(/N=C/c2ccc(Br)s2)sc2c1CCC2 | ? | . | . | ? | . | .
O=C(c1cccc(OC2CCN(C3CCCC3)CC2)c1)N1CCCCCCC1 | . | . | . | . | . | .
CCc1cc2c(SCC(=O)N3CCCC3=O)ncnc2s1 | . | . | . | . | . | /
COc1cccc(N2CCN(c3ccc([N+](=O)[O-])cn3)CC2)c1 | . | . | . | . | . | .
O=C(Nc1ccc(Cl)cc1)c1cnn2c1NC(c1ccccc1)=CC2c1ccccc1 (centres undefined) | 10µM | . | . | / | ? | /
CSc1nc(C)c(C(=O)C[n+]2ccccc2)cc1C#N | / | 0.794µM | . | . | . | .
COc1ccc(C(N)c2nccc3cc(OC)c(OC)cc23)cc1OC (centres undefined) | / | 14µM | . | . | 56µM | .
C#CCOCCOCCOCCNc1nc(N2CCOCC2)nc(N2CCN(C(=O)[C@H](C)n3cc(CCC(=O)O)nn3)CC2)n1 | / | / | . | . | . | /
O=C(/C=C/c1ccco1)NCC1(c2ccccc2)CCCC1 | 11µM | . | . | . | . | .
N#C/C(=C1/SCC(c2ccccc2Cl)S1)n1ccnc1 (centres undefined) | . | / | / | / | / | .
Cc1ccc(OC(=O)CCS(=O)(=O)c2ccc(C)cc2)cc1 | / | . | . | ? | . | .
CC1CCCCN1Cc1ccc(N(C)C)cc1 (centres undefined) | . | . | . | . | . | .
O=C(NCCSc1ncc(-c2ccc(F)cc2)[nH]1)c1ccco1 | 50.1µM | . | . | . | . | /
CN(C)c1ccc(/C=N/N2CCN(c3ccccn3)CC2)cc1 | 12.6µM | . | . | . | . | .
Cc1ccccc1Cn1c(O)c(N=NC(=S)Nc2ccccc2F)c2ccccc21 | 12.6µM | ? | ? | . | ? | .
SMILES | G9a block | BAZ2B block | HP1b binding inh | PLK1 PBD block | JMJD2A Tudor inh | Sfp inh
CCOc1ccc(CCN2C(=S)N([C@@H](CC(C)C)CN3CCC[C@@H]3CN3C(=S)NC[C@@H]3Cc3ccccc3)C[C@@H]2Cc2ccc(O)cc2)cc1 | / | / | / | . | / | /
Cc1cc(N/N=C/c2ccccc2Br)nc2ccccc12 | . | . | . | . | . | ?
COc1ccc(/C=C2\N=C(C)OC2=O)cc1OC | 35µM | . | . | . | . | .
CCN(CC)c1ncnc2sc(C(=O)N3CCN(c4ccc(OC)cc4)CC3)c(C)c12 | 14µM | . | . | . | ? | .
CN(C(=O)C=Cc1ccco1)c1ccccc1 | / | / | . | . | . | /
CC(C)c1nc(=S)n(-c2ccccc2)[nH]1 | 10µM | . | . | . | 6.31µM | .
COC(=O)c1sccc1NC(=O)c1cc(-c2ccc(C)cc2)nc2ccccc12 | / | . | . | . | . | .
O=C(O)c1cccc(-c2ccc(/C=C3/SC(=Nc4ccccc4)N(Cc4cccnc4)C3=O)o2)c1 | 32µM | 50µM | ? | 24µM | 45µM | 50µM
COc1cccc(/C=N/n2c(-c3cc(C)[nH]n3)n[nH]c2=S)c1 | 2.51µM | . | ? | . | 3.16µM | ?
O=S(c1cc(Cl)cc(Cl)c1O)c1cc(Cl)cc(Cl)c1O | ? | / | / | ? | / | .
CNc1ccc(Br)cc(C(=O)/C=C/c2ccc(OC)cc2)c1=O | 10µM | 45µM | . | ? | . | ?
O=C1NC(=Nc2ccccc2Cl)S/C1=C\c1cc([N+](=O)[O-])ccc1O | 35.5µM | ? | . | . | ? | ?
Nc1nc(-c2ccc(Br)cc2)cs1 | ? | 50.1µM | . | . | 79.4µM | .
C(=NN1CCCCCC1)c1ccccc1 | / | / | . | . | ? | /
O=C(Cc1ccc(S(=O)(=O)N2CCOCC2)s1)NC1CCCCC1 | 12.6µM | 50.1µM | . | . | ? | /
Cc1[nH][nH]c(=O)c1C(c1cc([N+](=O)[O-])ccc1O)c1c(C)[nH][nH]c1=O | . | . | . | ? | . | .
Cc1ccc2[nH]c3c(c2c1)CN(C(=O)CN1CCN(Cc2ccc4c(c2)OCO4)CC1)CC3 | ? | . | ? | . | 50µM | .
Cc1ccc(C2(C)NC(=O)N(CC(=O)NC(=O)NC(C)(C)C)C2=O)cc1 (centres undefined) | . | . | . | . | . | .
COc1ccc(/C(C)=N/Nc2ccc(F)cc2F)c(O)c1 | 2.51µM | . | . | . | . | .
Cc1ccc(/C(O)=C/C(=O)C(=O)NNC(=O)C(O)(c2ccccc2)c2ccccc2)cc1 | . | 50.1µM | . | . | ? | .
C#CCOCCOCCOCCNc1nc(N2CCN(C(=O)[C@H]([C@@H](C)CC)n3cc([C@@H](N)CO)nn3)CC2)nc(N2CCN(C(=O)[C@H](Cc3ccc(O)cc3)n3cc([C@@H](N)CC(C)C)nn3)CC2)n1 | ? | 32µM | . | . | 56µM | .
O=[N+]([O-])c1cccnc1N1CCOCC1 | / | . | . | . | . | .
COc1cccc2c1C(=O)C=C(C)C2=O | . | . | . | . | . | .
CCCCCCCc1nc2nc(C)c(Br)c(=O)n2[nH]1 | . | . | . | 27µM | 28µM | .
CCc1ccc(N=CC2=C(O)CC(c3ccco3)CC2=O)cc1 (centres undefined) | ? | . | . | . | . | 79µM
